# Source: PubChem BioAssay
# Compounds with a hit are over-represented: about 3.1% of the library has one in this group of screens.
# IDH1 R132H inh – human IDH1 R132H inhibition | AID 602179 | 390,000 tested, 0.093% active | IDH1-R132H enzyme, NADPH consumption, diaphorase/resazurin fluorescence | Potency, µM (doses to about 76.6 µM), for the others: top-dose activity change, negative = inhibition, actives largely listed as inhibitors; also: % is scaled to controls: 0 for no effect and ±100 for the full control effect; nearly all actives have a fitted effect of over 65% in size
#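 IDH1-R132H (0.5 ug/mL) preincubated 30 min with compound, then NADPH (0.016 mM) and alpha-KG (2 mM) added; 80 min at RT, pH 7.5. Remaining NADPH coupled via diaphorase/resazurin to fluorescence (540/590 nm); concentration-response curves normalized to no-enzyme control.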
# A549 viability – A549 cytotoxicity, counter-screen for Nrf2 inhibitors. A549 ARE-Fluc cells, CellTiter-Fluor viability, 18-24 h. 390,000 tested, 0.16% active. Potency, µM (series often up to 46 µM), inactives show at the top dose activity change, negative = cytotoxicity, most hits filed as inhibitors; also: % is scaled to controls: 0 for no effect and ±100 for the full control effect
#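 A549 ARE_Fluc cells in 5% FBS OPTI-MEM were exposed to compounds in concentration-response for 18-24 h at 37 deg C. Viability was read by CellTiter-Fluor fluorescence (Ex 405/Em 525) after 30 min, before the luciferase read.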
# Nrf2 block – Nrf2 pathway inhibition. A549 ARE-Fluc reporter, luciferase luminescence, 18-24 h. Potency, µM (series often up to 46 µM), for the others: at the top dose activity change, negative = inhibition, most hits filed as inhibitors. 360,000 tested, 2.1% active. AID 504444; also: % is scaled to controls: 0 for no effect and ±100 for the full control effect; nearly all actives have a fitted effect of over 60% in size
#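 A549 ARE_Fluc cells (5000/well, 5% FBS OPTI-MEM) pre-incubated 2 h, then treated with compounds 18-24 h at 37C/5% CO2 in concentration-response. CellTiter-Fluor viability read first; BugLite luciferase luminescence after 15 min at room temperature gives Nrf2 activity.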
# Mito fusion yeast – mitochondrial division inhibition or fusion activation; Potency, µM (titrated, usually from 46.1 µM), without a hit: at the top dose growth rescue (activation), most hits filed as activators; 320,000 tested, 0.23% active; S. cerevisiae fusion-defective mutant growth rescue, CellTiterGlo 48 h; also: % of control where 0% means no effect; nearly all actives have a fitted effect of over 45% in size
#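 Compounds are tested for their ability to restore growth of mitochondrial fusion-defective yeast strains at non-permissive 37C in YPEG medium over 48 hours. Viability is quantified by luciferase luminescence.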
# rTrxR1 inhibitor – blocks rat thioredoxin reductase 1. O89049. recombinant rTrxR1, NADPH fluorescence consumption, selenite substrate. Potency, µM (titrated, usually from 114 µM), without a hit: at the top dose activity change, negative = inhibition, hits mostly inhibitors. 390,000 tested, 1% active. AID 588453; also: % is scaled to controls: 0 for no effect and ±100 for the full control effect; nearly all actives have a fitted effect of over 65% in size
# Target sequence (O89049 whole entry, looked up): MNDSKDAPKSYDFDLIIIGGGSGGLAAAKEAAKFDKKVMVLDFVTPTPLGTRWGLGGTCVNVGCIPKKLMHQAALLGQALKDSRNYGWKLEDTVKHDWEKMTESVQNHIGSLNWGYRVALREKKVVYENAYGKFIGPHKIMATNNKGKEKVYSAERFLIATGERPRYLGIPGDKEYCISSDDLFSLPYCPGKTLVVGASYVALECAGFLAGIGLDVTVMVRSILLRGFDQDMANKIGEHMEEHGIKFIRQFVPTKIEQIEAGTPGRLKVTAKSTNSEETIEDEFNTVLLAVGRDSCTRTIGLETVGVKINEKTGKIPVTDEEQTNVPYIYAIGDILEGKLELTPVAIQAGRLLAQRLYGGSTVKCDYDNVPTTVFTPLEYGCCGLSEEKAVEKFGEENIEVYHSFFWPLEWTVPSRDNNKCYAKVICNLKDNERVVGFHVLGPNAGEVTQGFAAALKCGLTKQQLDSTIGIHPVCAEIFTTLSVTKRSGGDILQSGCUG
#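 Rat TrxR1 (90 nM in the dispensed reagent) was pre-reduced with 400 uM NADPH for 5 min at room temperature, then incubated with compound for 15 min. After 400 uM selenite was added, NADPH fluorescence (Ex 340/Em 450 nm) was followed for 8 min.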
# TrxR1 substrate – substrates of rat thioredoxin reductase 1. 390,000 tested, 0.01% active. Potency, µM (doses to about 114 µM), for inactives: at the top dose activity change, negative = substrate turnover. purified TrxR1 substrate turnover, NADPH consumption readout. AID 588456. O89049; also: % is scaled to controls: 0 for no effect and ±100 for the full control effect; nearly all actives have a fitted effect of over 50% in size
#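 Rat TrxR1, dispensed at 90 nM, was prereduced with 400 uM NADPH (final) for 5 min at ~22 deg C, then incubated with compound 15 min before 400 uM selenite. A first-read NADPH fluorescence drop versus no-compound background flagged substrates.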
# Numbers without * were called inactive; ? = inconclusive; nt = no result shown; ! = not confirmed by another sample; [ ] = remark or other dose. Calls follow the shape of the dose curve; as a rule, active = well fitted curve in the direction sought with a large enough effect; inconclusive = small, poorly fitted or top-dose-only effect, or another doubt; inactive = no such curve, though single readings can be large; an effect the other way counts as inactive or inconclusive. Potency is read from the fitted curve at half-maximal effect.
SMILES,IDH1 R132H inh,A549 viability,Nrf2 block,Mito fusion yeast,rTrxR1 inhibitor,TrxR1 substrate
O=C(NCC(=O)N1CCN(S(=O)(=O)c2ccc3c(c2)OCCO3)CC1)c1ccccc1Cl,1%,-3%,12µM*,0%,5%,2%
COc1ccc(C(C[N+](=O)[O-])c2c(-c3ccccc3)cc3ccccn23)cc1OC (centres undefined),4%,-3%,-15%,-10%,16µM*,-5%
CCc1ccccc1NC(=O)/C(C#N)=C/c1ccc(Sc2ccccc2)o1,-15%,5%,5%,11µM*,31%,-2%
O=C(Nc1ccc(C(=O)OCc2cc(=O)n3nc(C4CC4)sc3n2)cc1)c1ccccc1,-7%,0%,nt,nt,14%[57.1 µM],7%[57.1 µM]
Cc1ccc(C)c(CSc2nnc(C)n3c2cc2sccc23)c1,2%,-1%,26µM*,nt,9%,-9%
CCc1ccc(NC(=O)Cn2nnc(C(=O)Nc3cc(C)ccc3OC)c2N)cc1,-17%,-1%,5%,nt,33%,11%
COc1ccc(N2CCN(C(=O)c3nc(SC)ncc3Cl)CC2)cc1,8%,5%,3%,nt,12%,3%
CN(Cc1ccccc1)C(=O)c1ccc(NC(=O)Cc2ccc(NC(=O)C3CCN(C(=O)CCc4ccccc4)CC3)cc2)cc1,8%,5%,?,nt,17%,-5%
Cc1cc(N2CCCC2)nc2ccc(NC(=S)NCCCN3CCC(C)CC3)cc12,0%,9.2µM*,-1%,-3%,-10%[57.1 µM],11%[57.1 µM]
Cc1ccc(Cn2c(NCCc3ccccc3)nc3c2c(=O)n(C)c(=O)n3C)cc1,11%,-5%,15µM*,5%,-2%,0%
COCCCNc1ncnc2ccc(C)cc12,8%,-7%,?,0%,2%,5%[0.457 µM]
CN(C)c1ccc(/C=C/c2ncnc3ccccc23)cc1,nt,nt,nt,nt,-11%,-10%
CN1CCC2(CC1)N=C(c1ccc(F)cc1)C(=S)N2C(=O)c1ccccc1,1%,-2%,-9%,2%,5µM*,0%
COc1ccc2c(c1)C1=NN(/C(C)=C/C(C)=O)C(c3cccc(F)c3)C1CC2 (centres undefined),-6%,14%,28%,18µM*,-15%,-23%[57.1 µM]
Cc1ccc(OCCCC(=O)Nc2ccc(Cl)c(S(=O)(=O)N3CCOCC3)c2)cc1,-5%,-13%,?,2%,10%,-2%
CCCNc1nc2c(c(=O)n(C)c(=O)n2C)n1Cc1ccc(F)cc1,8%,-16%,15µM*,2%,-2%,-3%
COc1cc2ccccc2cc1C(=O)Nc1ccc2oc(-c3ccc(F)cc3)nc2c1,14%,-4%,?,nt,7%,36%
CCOC(=O)C1C(=O)NC(SCC(N)=O)=C(C#N)C1c1ccccc1OCC (centres undefined),4%,-4%,-2%,-1%,-18%,-4%
COc1cc(OC)c(NC(=O)COCc2cc(-c3cccs3)on2)cc1Cl,-23%,2%,0%,nt,4%,-6%
COC1=CC(=O)c2ccccc2C1=O,-27%,?,23µM*,nt,?,-6%
CCN1C(=O)S/C(=C\c2ccc(N3CCOCC3)cc2C)C1=O,-4%,-3%,?,0%,-3%,-2%
CCCN1C(=O)/C(=C/c2ccc(N3CCCC3)c(C)c2)NC1=S,6%,-16%,21µM*,-8%,-28%,-11%
Cc1cc(C)cc(NC(=O)c2cc(C)nc3c2c(C)nn3-c2ccccc2)c1,-2%,6%,?,nt,79µM*,41%
Cc1oc(-c2ccc(Cl)cc2)nc1CS(=O)CC(=O)NCCc1ccccc1 (centres undefined),6%,-11%,nt,2%,-23%[57.1 µM],-8%[57.1 µM]
COc1cc(NC(=O)Cn2c(=O)n(-c3ccccc3)c(=O)c3c4c(sc32)CCCC4)cc(OC)c1,-1%,-3%,13%,nt,18%,3%
SMILES,IDH1 R132H inh,A549 viability,Nrf2 block,Mito fusion yeast,rTrxR1 inhibitor,TrxR1 substrate
O=C(Nc1cc(C(F)(F)F)ccc1Cl)c1ccc(NC(=O)C(F)(F)F)cc1,-7%,6%,?,8%,1%[57.1 µM],1%[57.1 µM]
COc1ccccc1NC(C)C(=O)c1c[nH]c2ccccc12 (centres undefined),nt,nt,nt,nt,-1%,-5%
CCN(CC)c1ccc(S(=O)(=O)N2CCOCC2)cc1NC(=O)COC(=O)/C=C/c1ccc(C)o1,7%,3%,-16%,?,71µM*,-10%
Cc1ccc(Cn2c(C)c3cnn(CC(=O)NC4CCCC4)c(=O)c3c2C)cc1,-8%,5%,15%,1%,-3%[57.1 µM],-3%[57.1 µM]
CCOc1cc(CNc2ccc(N3CCCCC3)cc2)cc(Br)c1OCC(=O)NC(C)(C)C,3%,?,16µM*,6%,-31%,-19%
CC(NC(=O)/C=C/c1ccco1)c1nc2ccccc2n1Cc1ccccc1F (centres undefined),7%,-1%,-2%,-4%,50µM*,-16%
Cc1ccccc1Cn1c(SCc2ccc(C(=O)NCc3cccs3)cc2)nc2ccncc21,12%,-3%,12%,nt,30%,6%
CCCS(=O)(=O)c1ncc(Cl)c(C(=O)Nc2ccc(S(=O)(=O)Nc3ncccn3)cc2)n1,-1%,0%,4%,-25%,45µM*,-3%
NNC(=O)c1oc2nc(-c3ccc(Cl)cc3)cc(-c3ccccc3)c2c1N,-16%,20%,10µM*,6%,16%,2%
CCOC(=O)c1cnc2ccc(OC)cc2c1NCCc1ccc(OC)c(OC)c1,10%,?,16µM*,5%,?,-7%
C=Cc1cccc(NC(=O)c2ccc(NC(=O)c3ccco3)cc2)c1,-7%,0%,10µM*,-2%,15%,-4%
O=C(C[n+]1ccccc1Br)c1ccc(-c2ccccc2)cc1,nt,nt,nt,nt,?,6%
COc1ccc(S(=O)(=O)NCC(c2ccco2)N2CCN(c3ccc(F)cc3)CC2)cc1C (centres undefined),-12%,1%,nt,nt,3%[57.1 µM],-3%[57.1 µM]
CN(C)/[N+]([O-])=N/Oc1ccc([N+](=O)[O-])cc1[N+](=O)[O-],nt,nt,nt,nt,13µM*,-11%
O=S(=O)(NCCCCNS(=O)(=O)c1cccc2cccnc12)c1cccc2cccnc12,nt,nt,nt,nt,20%,1%
O=C(COC(=O)c1ccccc1OCc1cccc(Br)c1)Nc1ccc(Br)cc1,nt,nt,nt,nt,5%,-2%
O=C(CCC(=O)N1CCN(c2ccccc2F)CC1)c1ccc(Cl)s1,1%,7%,18%,nt,4%,-5%
CN(C)c1ccc(/C=C/c2ccnc3ccc(Br)cc23)cc1,nt,nt,nt,nt,-8%,-6%
